Drawing on PubChem BioAssay AID652015 (National Center for Advancing Translational Sciences (NCATS), 2013), this text covers Potency for 39 compounds.

Inconclusive results are not listed. Entries that show only a call come without a potency. Active and inactive are the calls of the source. Calls follow the shape of the dose curve; as a rule, active = well fitted inhibition curve with a large enough effect; inconclusive = small, poorly fitted or top-dose-only effect; inactive = no such curve, though single readings can be large or run the other way.
Potency is read from the fitted curve at half-maximal effect.

Coelenterazine h 2-monooxygenase (Renilla reniformis), sequence (P27652 whole entry, looked up): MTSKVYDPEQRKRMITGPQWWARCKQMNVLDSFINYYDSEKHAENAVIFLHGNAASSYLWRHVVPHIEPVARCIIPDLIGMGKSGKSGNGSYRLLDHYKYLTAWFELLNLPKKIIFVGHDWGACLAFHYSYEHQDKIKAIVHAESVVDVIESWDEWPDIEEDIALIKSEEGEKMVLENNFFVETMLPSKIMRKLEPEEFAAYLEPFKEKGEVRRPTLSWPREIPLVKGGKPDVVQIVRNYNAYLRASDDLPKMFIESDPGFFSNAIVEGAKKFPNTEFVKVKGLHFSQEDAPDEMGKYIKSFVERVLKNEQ

The experiment addresses Coelenterazine h 2-monooxygenase (Renilla reniformis) (UniProt P27652). Put plainly: qHTS Assay for Inhibitors of Sea Pansy Luciferase from the GSK Published Protein Kinase Inhibitor Set. The following applies: purified Renilla luciferase, luminescence; series mostly up to 57.5 µM. Put shortly:
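qHTS (roughly 60 uM down to 300 pM) against 1 nM Renilla luciferase, substrate coelenterazine h 5 uM, Tris acetate pH 7.5 buffer with NaCl, Tween-20 and BSA. Luminescence measured after an average 2 min incubation.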
In general terms: Quantitative high-throughput screening tests each substance at several concentrations.
`N#Cc1ccc(Oc2nccc(-c3c(-c4ccc(F)cc4)ncn3C3CCNCC3)n2)cc1`: the Potency result is “inactive”.

`Cc1cccc(Nc2ncc(-c3ccccc3)o2)c1`: the Potency entry was “inactive”.

Consider `Fc1cccc(COc2ccc(Nc3ncnc4sc(-c5cccs5)cc34)cc2Cl)c1`, for which the Potency entry is “inactive”.

Consider `Fc1ccc(-c2ncn(C3CCNCC3)c2-c2ccnc(Oc3ccc4c(c3)OCO4)n2)cc1`, for which the Potency result was “inactive”.

Take `O=C(Nc1n[nH]c2cc(-c3ccc(F)cc3)ccc12)C1CC1`: the Potency entry was “inactive”.

Regarding `Fc1ccc(-c2ncn(C3CCNCC3)c2-c2ccnc(Oc3cccc(C(F)(F)F)c3)n2)cc1`, the Potency result is “inactive”.

On to `COc1cc2ncn(-c3cc(OCc4ccccc4C(F)(F)F)c(C(C)=O)s3)c2cc1OC`, for which the Potency entry was “inactive”.

With `NS(=O)(=O)c1ccc(N=Nc2c(O)[nH]c3ccc(C(=O)NCc4ccncc4)cc23)cc1`, the Potency result was “inactive”.

As for `Cc1cccc(Oc2nccc(-c3c(-c4ccc(F)cc4)ncn3C3CCNCC3)n2)c1C`, the Potency entry is “inactive”.

On to `CC1=C(C(=O)Nc2ccc3n[nH]c(C)c3c2)C(c2ccc(C(F)(F)F)cc2)CC(=O)N1` (centres undefined), for which the Potency result was “inactive”.

Consider `CC(=O)NCc1cccc(C#Cc2cncnc2Nc2ccc(OCc3cccc(F)c3)c(Cl)c2)c1`, for which the Potency entry was “inactive”.

Regarding `COC(=O)c1cncc(C=Cc2c(C)cc(O)cc2C)c1`, the Potency result was “inactive”.

Take `COc1cc2ncn(-c3cc(OCc4ccccc4C(F)(F)F)c(C(N)=O)s3)c2cc1OC`: the Potency entry is “inactive”.

Take `O=S1CCN(Cc2ccc(-c3ccc4ncnc(Nc5ccc(OCc6cccc(F)c6)c(Cl)c5)c4c3)o2)CC1`: the Potency entry is “inactive”.

As for `Cc1cc(O)cc(C)c1C=Cc1cncc(C(=O)OC(C)(C)C)c1`, the Potency entry is “inactive”.

Take `COc1ccc(-c2cc(-c3cn[nH]c3-c3ccccn3)ccn2)cc1`: the Potency result is “inactive”.

Consider `Oc1[nH]c2ccccc2c1C=Nc1ccc(-n2cncn2)cc1`, for which the Potency result is “inactive”.

For the compound `CN1CCC(C(=O)Nc2n[nH]c3nc(-c4ccc(O)cc4)c(Br)cc23)CC1`, the Potency result was “inactive”.

Regarding `N#Cc1cccc(Nc2ncc(-c3ccccc3)o2)c1`, the Potency result was “inactive”.

As to `O=C(O)c1ccc(Oc2nccc(-c3c(-c4ccc(F)cc4)ncn3C3CCNCC3)n2)cc1`, the Potency result is “inactive”.

As for `COc1cccc(-n2ncc3c(NN=Cc4cccc(F)c4)ncnc32)c1`, the Potency entry was “inactive”.

Take `COc1ccc(-c2nn3ncccc3c2-c2ccnc(Nc3cccc(C(F)(F)F)c3)n2)cc1`: the Potency result was “inactive”.

Turning to `Cc1nnc(-c2ccc(C)c(-c3ccc(C(=O)Nc4cccc(C#N)c4)cc3)c2)o1`, the Potency entry was “inactive”.

As for `NC(=O)c1sc(-n2cnc3cc(C(F)(F)F)ccc32)cc1OCc1ccccc1Br`, the Potency result is “inactive”.

Consider `NS(=O)(=O)c1ccc(Nc2ncc(-c3ccccc3)o2)cc1`, for which the Potency result is “inactive”.

Turning to `CN1CCN(CCCNc2nc3ccc(Oc4ccc(NC(=O)Nc5cc(C(F)(F)F)ccc5F)cc4)cc3[nH]2)CC1`, the Potency was 23.1 µM (active).

For the compound `O=C(Nc1n[nH]c2cc(-c3ccccc3)ccc12)C1CC1`, the Potency entry is “inactive”.

`COc1ccccc1-c1cc(C=C2C(=O)Nc3ncc(Br)cc32)cc(Br)c1O`: the Potency was 8.19 µM (active).

For `CC(C)COC(=O)c1ccc2[nH]c(O)c(C=Nc3ccc(S(N)(=O)=O)cc3)c2c1`, the Potency entry is “inactive”.

As for `FC(F)(F)c1cccc(Nc2nccc(-c3cnn4nc(-c5ccccc5)ccc34)n2)c1`, the Potency result was “inactive”.

With `COc1cccc(-n2ncc3c(NN=Cc4ccc(C)cc4)ncnc32)c1`, the Potency entry was “inactive”.

As to `CN1CCN(Cc2ccc(-c3cc4ncnc(Nc5ccc(OCc6cccc(F)c6)c(Cl)c5)c4s3)o2)CC1`, the Potency was 20.6 µM (active).

With `Clc1ccc(CNc2nccc(-c3cnn4ncccc34)n2)cc1`, the Potency result is “inactive”.

For `c1ccc(-c2[nH]ncc2-c2ccnc(-c3ccc(OCCn4ccnc4)cc3)c2)nc1`, the Potency result was “inactive”.

As for `NC(=O)c1ccc(-c2nc(-c3ccc4c(c3)OCO4)c(-c3ccccn3)[nH]2)cc1`, the Potency result was “inactive”.

Turning to `NCc1ccc(-c2nc(-c3ccc(Cl)c(O)c3)c(-c3ccncc3)[nH]2)cc1`, the Potency entry was “inactive”.

For `CS(=O)(=O)CCNCc1coc(-c2ccc3ncnc(Nc4ccc(OCc5ccccc5)cc4)c3c2)c1`, the Potency entry is “inactive”.

For the compound `COc1cc(Nc2ncc3c(C)nc(-c4cccc(Oc5ccccc5)c4)n3n2)cc(OC)c1OC`, the Potency entry was “inactive”.

Take `COc1ccc2c(-c3ccnc(Nc4cccc(OC(F)(F)F)c4)n3)cnn2n1`: the Potency result is “inactive”.
